From PubChem
Most compounds without a hit are left out; they make up all but 7.6% or so of the library.
Giardia kill = kills Giardia lamblia | Giardia lamblia trophozoite viability | activity change, % at 7.66 µM, hits read low | 0.15% of 340,000 active | AID 540267; in the data active = activity change below about -80%; inconclusive = between about -30% and that limit;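 also: parasites exposed to compound for two days anaerobically before the ATP read; % is scaled to controls: 0 for no effect and ±100 for the full control effect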
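Viability, read as ATP luminescence: trophozoites at 100 cells/well, compound added, 48 hrs anaerobic at 37 deg C, then 15-30 min room-temperature development before reading.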
p53 reactivator = restores transcriptional activity of mutant p53 | H1299 p53-A138V BP100-luciferase reporter, luminescence, 24 h | Potency, µM (top dose mostly 92.2 µM), for the others: top-dose activity change, positive = activation, usual class: activators | 0.063% of 320,000 active | AID 504706; also: potency is read from the fitted curve at half-maximal effect; % of control where 0% means no effect; nearly all actives have a fitted effect of over 45% in size
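p53-null H1299 cells stably carrying temperature-sensitive p53-A138V and a BP100-luciferase reporter were pinned with compounds (4-point, 1:5 series) and held 24 hrs at 37 deg C. Luminescence was read 10 min after detection reagent.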
BRCA1 expr up = BRCA1 expression activation | 1.1% of 380,000 active | AID 624202 | Potency, µM (highest dose often 46.1 µM), for inactives: at the top dose activation, usual class: activators | MCF7-BRCA1-FFLuc reporter, luminescence, 48 h; response scale: scaled: vehicle 0%, 10 µM genistein 100%; also: potency is read from the fitted curve at half-maximal effect; nearly all actives have a fitted effect of over 80% in size
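Luminescence from a BRCA1-driven firefly luciferase in MCF7 cells was read after 48 h compound exposure at 37 C. Data normalized against DMSO and a 10microM genistein activation control, then curve-fitted across the titration.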
RORg inh = ROR gamma (mouse) transcription inhibition | P51450 | Drosophila S2 Gal4-RORgamma UAS-luciferase reporter, 20 h | Potency, µM (top dose mostly 53.6 µM), for the others: at the top dose activity change, negative = inhibition, most hits filed as inhibitors | 5.4% of 310,000 active | AID 2551; also: potency is read from the fitted curve at half-maximal effect; % is scaled to controls: 0 for no effect and ±100 for the full control effect; nearly all actives have a fitted effect of over 60% in size
Target sequence (P51450 whole entry, looked up, the tested form may be a part): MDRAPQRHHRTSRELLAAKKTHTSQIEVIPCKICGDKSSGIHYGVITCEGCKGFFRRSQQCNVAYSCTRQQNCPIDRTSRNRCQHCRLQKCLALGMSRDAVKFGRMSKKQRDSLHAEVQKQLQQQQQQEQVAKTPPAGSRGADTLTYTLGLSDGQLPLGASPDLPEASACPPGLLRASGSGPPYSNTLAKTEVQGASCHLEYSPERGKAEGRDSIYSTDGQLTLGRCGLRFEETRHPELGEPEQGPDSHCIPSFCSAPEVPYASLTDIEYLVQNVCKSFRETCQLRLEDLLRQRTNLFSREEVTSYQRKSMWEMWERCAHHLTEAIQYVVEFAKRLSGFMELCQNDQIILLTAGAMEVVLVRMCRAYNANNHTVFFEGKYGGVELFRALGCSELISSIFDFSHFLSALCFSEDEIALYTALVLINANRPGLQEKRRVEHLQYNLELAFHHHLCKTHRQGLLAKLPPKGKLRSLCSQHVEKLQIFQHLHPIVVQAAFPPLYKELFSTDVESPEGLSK
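Luciferase reporter read in Schneider cells carrying Gal4-RORγ (mouse) and UAS-Photinus luciferase; cells given compound 1 h before 700 uM copper sulfate induction, then incubated 20 h at ambient temperature.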
VP16 counter = Gal4-VP16 reporter inhibition counter-screen; 3.5% of 310,000 active; Drosophila S2 Gal4-VP16 UAS-luciferase, luminescence, 20 h; AID 2546; Potency, µM (top dose mostly 53.6 µM), without a hit: top-dose activity, negative = inhibition, most hits filed as inhibitors;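 also: Gal4-VP16 expression switched on by copper sulfate through the metallothionein promoter; potency is read from the fitted curve at half-maximal effect; % is scaled to controls: 0 for no effect and ±100 for the full control effect; nearly all actives have a fitted effect of over 50% in size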
ELG1 repair inh = inhibitors of ELG1-dependent DNA repair in HEK293T cells. AID 504467. Potency, µM (highest dose often 46.1 µM), for the others: at the top dose activity change, negative = inhibition, usual class: inhibitors. 2.3% of 330,000 active. HEK293T ELG1-luciferase reporter, luminescence, 16 h; DNA damage induced by 5-fluorouridine; also: potency is read from the fitted curve at half-maximal effect; % is scaled to controls: 0 for no effect and ±100 for the full control effect; nearly all actives have a fitted effect of over 55% in size
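In this reporter screen, reduction of luminescence relative to DMSO vehicle indicated activity. Compounds and 5-fluorouridine were added together to 2,000 cells per well, incubated for 16 hr at 37 °C, then developed with ONE-Glo.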
Numbers without * were called inactive; [ ] = dose if it differs, or a comment. Unless noted, calls follow the shape of the dose curve; as a rule, active = well fitted curve in the direction sought with a large enough effect; inconclusive = small, poorly fitted or top-dose-only effect, or another doubt; inactive = no such curve, though single readings can be large; an effect the other way counts as inactive or inconclusive.

For CCC1CCCCN1C(=S)NC(=O)c1ccc(F)c(S(=O)(=O)N2CCOCC2)c1 (configuration not stated) the results were Giardia kill 5.9, p53 reactivator -1.6%, BRCA1 expr up -2.2%, RORg inh 0.562µM*, VP16 counter 1.58µM* and ELG1 repair inh inconclusive.
For O=C1C=C(c2cccc(Cl)c2O)C[C@@H](c2ccc(Cl)cc2)C1 the results were Giardia kill -5.9, p53 reactivator -11.4%, BRCA1 expr up -6.4% and ELG1 repair inh -9.0%.
Screening Cc1nnc2sc(-c3ccc(NC(=O)CSc4ccc(Cl)cc4)cc3)nn12 returned Giardia kill 14.4, p53 reactivator 3.3%, BRCA1 expr up -24.7%, RORg inh -2.9%, VP16 counter -26.0% and ELG1 repair inh -19.9%.
NNC(=O)c1oc2nc(-c3ccco3)cc(-c3ccco3)c2c1N was read as Giardia kill -23.3, p53 reactivator -1.0%, BRCA1 expr up -1.0%, RORg inh -7.7%, VP16 counter -18.1% and ELG1 repair inh inconclusive.
For Cc1cc(C)nc(SCCS(=O)Cc2ccc(Cl)cc2)n1 (configuration not stated) the results were Giardia kill 2.6, p53 reactivator -11.3%, BRCA1 expr up -16.3%, RORg inh 22.8%, VP16 counter -11.0%[0.365 µM] and ELG1 repair inh inconclusive.
Screening Cc1cc(C)c(C#N)c(SCC(=O)Nc2ccc(S(=O)(=O)Nc3ncccn3)cc2)n1 returned Giardia kill 8.8, p53 reactivator inconclusive, BRCA1 expr up 1.2%, RORg inh 8.91µM*, VP16 counter 12.6µM* and ELG1 repair inh -8.5%.
For CN(C(=O)C1CCCO1)c1nnc(-c2ccncc2)s1 (configuration not stated) the results were Giardia kill -16.4, p53 reactivator 7.7%, BRCA1 expr up 31.4%, RORg inh -14.2%, VP16 counter 6.2% and ELG1 repair inh 15.7%.
Screening CCc1ccc(NC(=S)NC2CC3CCCC(C2)N3Cc2ccccc2)cc1 (configuration not stated) returned Giardia kill -4.7, p53 reactivator -1.2%, BRCA1 expr up -35.4%, RORg inh 7.08µM*, VP16 counter 4.47µM* and ELG1 repair inh 8.0%.
Cc1ccccc1C(=O)N1CCc2c([nH]c3ccccc23)C1C(F)(F)F (configuration not stated) was read as Giardia kill 8.5, p53 reactivator 4.3%, BRCA1 expr up -50.0%, RORg inh 0.6%, VP16 counter 6.7% and ELG1 repair inh 13µM*.
CCn1c(SCC(=O)N/N=C/c2cc(OC)c(OC)c(OC)c2)nc2ccccc21 was read as Giardia kill 4.2, p53 reactivator -2.3%, BRCA1 expr up -39.1%, RORg inh 14.9%, VP16 counter -10.1% and ELG1 repair inh inconclusive.
`CCN1CCN(C(=O)/C=C/c2c(F)cccc2Cl)CC1` gave Giardia kill -7.7, p53 reactivator -2.6%, BRCA1 expr up 76.0%, RORg inh -2.9%, VP16 counter 2.7% and ELG1 repair inh 2.0%.
Screening COc1ccc(OC)c(NC(=S)N2CCC(C(O)(c3ccccc3)c3ccccc3)CC2)c1 returned Giardia kill -3.2, p53 reactivator -3.7%, BRCA1 expr up -3.3%, RORg inh 15.8µM*, VP16 counter inconclusive and ELG1 repair inh -11.3%.
Cc1cccc(-c2n[nH]c(=S)n2Cc2ccccc2)c1 was read as Giardia kill -20.6, p53 reactivator 7.2%, BRCA1 expr up -17.4%, RORg inh 0.794µM*, VP16 counter 0.562µM* and ELG1 repair inh -8.4%.
Screening Cc1ccc(Cn2c(=N)n(CC(O)COc3ccccc3)c3ccccc32)cc1 (configuration not stated) returned Giardia kill -18.9, p53 reactivator -11.0%, BRCA1 expr up -84.6%, RORg inh 5.01µM*, VP16 counter 7.08µM* and ELG1 repair inh inconclusive.
[O-][N+]1=c2ccc(Nc3ccccc3)cc2=NC12CCCCC2 was read as Giardia kill -3.9, p53 reactivator -33.7%, BRCA1 expr up -95.4%, RORg inh 10µM*, VP16 counter 12.6µM* and ELG1 repair inh inconclusive.
Screening CCOC(=O)CN(C(=O)CNC(=O)c1cccs1)C(C(=O)NC1CCCCC1)c1cccs1 (configuration not stated) returned Giardia kill 2.9, p53 reactivator 20.7%, BRCA1 expr up 1.8%, RORg inh -2.9%, VP16 counter -0.5% and ELG1 repair inh inconclusive.
For COc1cccc(NC(=O)c2oc3ccccc3c2NC(=O)C2CC2)c1 the results were Giardia kill 4.7, p53 reactivator -1.2%, BRCA1 expr up -9.8%, RORg inh 1.5%, VP16 counter -4.5% and ELG1 repair inh 13µM*.
COc1ccc(NC(=S)N2CCC(c3ccc(C)cc3)C2)cc1 (configuration not stated) was read as Giardia kill -8.5, p53 reactivator 7.2%, BRCA1 expr up 47.4%, RORg inh inconclusive, VP16 counter inconclusive and ELG1 repair inh 18.9%.
`O=C(Nc1cccnc1)c1ccco1` gave Giardia kill -6.1, p53 reactivator -0.9%, BRCA1 expr up -0.8%, RORg inh 23.6%, VP16 counter 5.0% and ELG1 repair inh 14.9%.
CCNc1nc(NCC)n2c(SCC(=O)Nc3ccc(OC(F)F)cc3)nnc2n1 was read as Giardia kill 3.0, p53 reactivator -7.1%, BRCA1 expr up -16.2% and ELG1 repair inh -0.1%.
Screening CCn1c(=NC(=O)CCS(=O)(=O)c2ccccc2)sc2cccc(OC)c21 returned Giardia kill -8.3, p53 reactivator -6.8%, BRCA1 expr up -39.3%, RORg inh -10.7%, VP16 counter 15.8µM* and ELG1 repair inh inconclusive.
`CC(C)(C)N(Cc1ccccc1)C(=O)COC(=O)CCN1C(=O)C2CC=CCC2C1=O` (configuration not stated) gave Giardia kill -13.8, p53 reactivator -1.0%, BRCA1 expr up 11.4% and ELG1 repair inh 1.2%.
Screening CCCCC(=O)NC1=NC(=O)C(C)(C)S1 returned Giardia kill 4.2, p53 reactivator -9.2%, BRCA1 expr up 7.9%, RORg inh 25.0%[0.365 µM] and ELG1 repair inh 3.3%.
For CCOc1cc(NC(=S)NCCOC)c(OCC)cc1NC(=O)c1ccco1 the results were Giardia kill 16.5, p53 reactivator 1.5%, BRCA1 expr up -14.0%, RORg inh 12.6µM*, VP16 counter inconclusive and ELG1 repair inh inconclusive.
`COc1ccc(NC(=O)c2cc(-c3ccncc3)nc3ccc(Br)cc23)cc1OC` gave Giardia kill 3.7, p53 reactivator 2.2%, BRCA1 expr up -72.9%, RORg inh inconclusive, VP16 counter 20µM* and ELG1 repair inh inconclusive.
For Cc1ccc(C(=O)ONc2ccc(N=O)cc2)cc1 the results were Giardia kill 4.8, p53 reactivator inconclusive, BRCA1 expr up 34.8%, RORg inh 25.1µM*, VP16 counter 12.6µM* and ELG1 repair inh 13.6%.
